Data taken from publication PMC4336329 (PLoS ONE, 2015).
Among all 310,000 compounds or so, about 2,200 (0.71%) showed an effect of 50% or more. Effects have a minus sign here. The full list was thinned out, with strong results kept by preference.

Molecular target: human ether-à-go-go-related gene (hERG) potassium channel (human, UniProt Q12809)
Assay: primary screen, population patch clamp on CHO cells stably expressing hERG; higher = less effect of the substance

Sequence of human ether-à-go-go-related gene (hERG) potassium channel (Q12809 whole entry, looked up): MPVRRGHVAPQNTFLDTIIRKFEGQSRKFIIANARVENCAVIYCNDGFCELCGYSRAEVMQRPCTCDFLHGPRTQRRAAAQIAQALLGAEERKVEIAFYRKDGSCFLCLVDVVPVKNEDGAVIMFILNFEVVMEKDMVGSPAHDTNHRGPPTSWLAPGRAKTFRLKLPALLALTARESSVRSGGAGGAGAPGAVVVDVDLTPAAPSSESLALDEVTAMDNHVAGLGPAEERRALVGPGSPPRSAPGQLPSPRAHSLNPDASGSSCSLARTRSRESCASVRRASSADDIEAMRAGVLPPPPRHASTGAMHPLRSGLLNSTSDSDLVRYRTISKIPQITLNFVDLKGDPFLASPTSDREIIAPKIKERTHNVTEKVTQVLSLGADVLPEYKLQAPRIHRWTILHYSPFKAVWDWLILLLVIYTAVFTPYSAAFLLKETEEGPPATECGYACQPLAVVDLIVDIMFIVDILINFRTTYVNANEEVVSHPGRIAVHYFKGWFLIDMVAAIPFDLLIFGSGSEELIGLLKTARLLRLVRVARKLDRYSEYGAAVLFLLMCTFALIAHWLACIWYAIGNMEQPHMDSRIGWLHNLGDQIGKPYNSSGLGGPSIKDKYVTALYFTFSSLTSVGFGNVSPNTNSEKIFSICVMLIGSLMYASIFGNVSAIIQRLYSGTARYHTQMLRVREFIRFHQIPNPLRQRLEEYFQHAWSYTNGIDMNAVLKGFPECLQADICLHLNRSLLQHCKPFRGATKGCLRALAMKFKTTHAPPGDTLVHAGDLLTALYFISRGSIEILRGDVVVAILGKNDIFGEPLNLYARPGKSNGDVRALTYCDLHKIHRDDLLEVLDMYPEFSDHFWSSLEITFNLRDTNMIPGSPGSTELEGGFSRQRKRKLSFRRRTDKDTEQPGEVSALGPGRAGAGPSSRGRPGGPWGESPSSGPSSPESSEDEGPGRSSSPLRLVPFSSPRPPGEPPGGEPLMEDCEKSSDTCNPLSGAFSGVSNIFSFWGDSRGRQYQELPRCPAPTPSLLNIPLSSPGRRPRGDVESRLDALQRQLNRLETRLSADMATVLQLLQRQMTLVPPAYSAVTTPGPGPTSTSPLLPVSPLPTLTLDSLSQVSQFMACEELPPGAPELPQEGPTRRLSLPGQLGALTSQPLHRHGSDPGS

Row | Structure (SMILES) | hERG current change (%, negative = inhibition) at 1uM
1 | FC(F)(F)c1ccccc1NC(=S)N1CCN(c2ncccn2)CC1 | 11.5%
2 | O=C(CSc1nc(-c2ccc(F)cc2)cs1)N1CCN(C(=O)c2ccco2)CC1 | -43.2%
3 | CN(C)CCCN(C(=O)COc1ccc(Cl)cc1)c1nc2c(F)cccc2s1.Cl | -16.9%
4 | CCOC(=O)C1(CCOc2ccccc2)CCN(Cc2nccn2CC)CC1 | -5.37%
5 | COc1ccc(CC(O)CC2c3c(cc4c(c3OC)OCO4)CCN2C)cc1.Cl (stereo not drawn) | -51.8%
6 | O=C(Nc1ccnn1C1CCN(CC2CC=CCC2)CC1)c1ccccc1Cl (stereo not drawn) | -37.8%
7 | C#CCN(N(C)c1ncc(C(F)(F)F)cc1Cl)S(=O)(=O)c1ccc2ccccc2c1 | 14.3%
8 | CCN(CC)CCOC(=O)c1ccc(Cl)cc1Cl.Cl | -8.41%
9 | Cn1c(SCC(=O)NC(=O)Nc2ccccc2)nnc1-c1ccncc1 | 9.09%
10 | COc1ccc(NC(=S)N(CCCN2CCOCC2)C(C)c2cc3ccccc3o2)cc1 (stereo not drawn) | -63.1%
11 | CCCC(c1nnnn1C1CCCCC1)N1CCN(C2CCCC2)CC1.Cl (stereo not drawn) | -16.6%
12 | Cc1ccc(C)c(CSc2ccc3nnc(-c4ccccn4)n3n2)c1 | -54.3%
13 | CC(CC(=O)O)CC(=O)NNC(=O)c1cccc(Br)c1 (stereo not drawn) | 8.72%
14 | COc1cccc(N2CC(O)=C(c3nc4ccccc4c(=O)[nH]3)C2=N)c1 | 6.93%
15 | O=C(Nc1ccc2c(c1)OCO2)C1CC(=O)N(CCc2ccccc2)C1 (stereo not drawn) | 4.44%
16 | COc1ccc(CCNCc2cc3ccc(C)cc3[nH]c2=O)cc1OC | -53.5%
17 | COc1ccc2[nH]c(C(=O)NCCc3ccccc3)cc2c1 | 17.2%
18 | COc1ccc2c(c1)[nH]c1c(=O)n(CC3CCCO3)cnc12 (stereo not drawn) | 14.6%
19 | COc1cccc(-c2nnc(-c3ccco3)o2)c1 | 14.6%
20 | Cc1cc(C)c[n+](CC(=O)c2ccc(C)c([N+](=O)[O-])c2)c1.[Br-] | 4.61%
21 | Cc1ccccc1Nc1nc(N)nc(COC(=O)c2cccc(S(=O)(=O)N(C)C)c2)n1 | 8.43%

Row | Structure (SMILES) | hERG current change (%, negative = inhibition) at 1uM
22 | CCOC(=O)c1cc2[nH]c3ccccc3c2[n+](-c2ccc([N+](=O)[O-])cc2)c1C.[Cl-] | -70.6%
23 | CC(C)OCP(=O)(c1ccccc1)c1ccccc1 | 6.74%
24 | CCOc1ccc(CN(C)C(C)C(=O)NCc2ccccc2)cc1 (stereo not drawn) | -21.7%
25 | COc1ccc(CN2CCN(CC(=O)Nc3ccccc3C(=O)NC3CC3)CC2)cc1F | -99.6%
26 | Cc1c(C#N)c2ccccc2n1CC(=O)NC(C)c1ccccc1 (stereo not drawn) | 4.94%
27 | O=c1cc(-c2ccccc2)oc2ccccc12 | 13%
28 | Cc1cc(N2CCN(S(=O)(=O)Cc3ccccc3)CC2)n2ncnc2n1 | -11.4%
29 | Cc1ccc2nc(CSc3nnc(-c4ccco4)o3)cc(=O)n2c1 | -54%
30 | CCCCc1n(CC(=O)c2ccc(Cl)cc2)c2ccccc2[n+]1C.[Br-] | 10.7%
31 | Cc1ccc(Nc2nc(N)nc(CN3CCN(Cc4ccc5c(c4)OCO5)CC3)n2)cc1Cl | -34.6%
32 | O=C(/C=C/c1cn(-c2ccccc2)nc1-c1cccc(Cl)c1)N1CCN(c2ccccn2)CC1 | 11%
33 | CCCCCCN1C2=NCCCN2c2ccccc21.Cl | -73.7%
34 | COc1ccc(F)cc1C(=O)C1CCCN(Cc2ccc(O)cc2)C1 (stereo not drawn) | -25.1%
35 | O=C(CN1C(=O)/C(=C/c2ccccc2)SC1=S)Nc1cccnc1 | 9.4%
36 | CN(C)CCNC(=O)/C(=C/c1ccc(-c2cccc(Cl)c2)o1)NC(=O)c1ccccc1 | -31.4%
37 | CC(=O)NS(=O)(=O)c1ccc(NC(=O)C(Sc2ccccc2)c2ccccc2)cc1 (stereo not drawn) | 7.09%
38 | COc1ccc(CCN(C)C2CCCN(S(=O)(=O)c3ccccc3F)C2)cc1OC (stereo not drawn) | -45.9%
39 | Cc1ccc(CN2C3=NCCN3c3ccccc32)cc1.Cl | -23.5%
40 | CCN1CCN(c2ncnc3sc(C)c(-c4ccccc4)c23)CC1 | -25.9%
41 | CCCCN1C2CCCC1CC(NC(=O)c1cccc(Cl)c1)C2 (stereo not drawn) | -63%
42 | COc1cccc(CCc2nnc(CCC(=O)N3CCN(Cc4ccccn4)CC3)o2)c1 | 10.2%
